Measurements from publication PMC10163288.
The list is a sample of the results. The true hit rate is not given.

B1: il2ra_site2_3nfp_sap_26_mot_HHH_b1_00015_000000185_0001_19_35_H_._HHH_b2_06138_0001_0000600047_0000001_0_0001_af2pred_0001_af2pred (protein)
chain: SSSSSSDEEEEVEKLLEEAKHIEDEFELYAVLADAARIAFELKDEELRRLVKEVRHELSSSSSSS
B2: il2ra_site1_1z92_normal_mot_HHH_b1_08597_af2_000000202_0001_42_56_H_._6e12af4a48b4634929ba45889b8be782_0001_0001_0000600034_0000001_0 (protein)
chain: NVEWAIENLERLARLQGNPEVERVLRRVLELLKKNEEEAEEFLEELVRELGDKLLRLLLRMLKTA
B3: il2ra_site1_1z92_sap_14_mot_1581cc1c700002558836ca695aafbf97_0001_1_af2_000000099_0001_17_32_H_._d5167a162c519d043ddc16d89768c28c_0001_1_0001_0000100008_0000001 … (protein)
chain: SLEEEIERALKEAGVPPEEIEAIKRDIRRTQEFGIPPRSIALAVLRALKSHDEELAERVEELLRK
B4: il2ra_site1_1z92_normal_mot_HHH_b2_05238_af2_000000252_0001_38_55_H_._HHH_b1_01495_af2_0002_0000300012_0000001_0_af2pred_0001_af2pred_1 (protein)
chain: SSSSSKEESLELAERAARRAIEAGNERSARRLLKFVIEAAEELGNEELLEELEELLERLESSSSS
B5: il2ra_site2_2erj_sap_29_mot_dcd9809507f71d420582ead1f1e1bbb3_0001_000000226_0001_37_50_H_._HHH_b1_02896_af2_0001_0000500038_0000001_0_0001 (protein)
chain: SSSSSSLHELYELANRLMHALSNGDEELLEELLEELEELAKELQSDTAREIVENIRRRLSSSSSS
B6: il2ra_site1_1z92_sap_17_mot_c66c727fe7b11027095aa3ef302aaf37_0001_000000167_0001_38_52_H_._665b9007e6d0b9979c9b0c82f83b8fcc_0001_0001_0000200023_0000001_0_0001 (protein)
chain: SSSSDSRERIEELAEFLARDIKMTGNPWARRLLELLLEKAEKLGDEELREIIEQLLEELRSSSSS
B7: il2ra_site1_3nfp_sap_16_mot_HHH_b1_00461_af2_000000238_0001_1_17_H_._HHH_b2_08025_0001_0000300024_0000001_0_0001_af2pred_0001_af2pred_swapped (protein)
chain: SSSSSRILRFLEELARKAFERNDKKQLEAILKLIRKAAKQFKDEEVEELLELVEELLKKLSSSSS
B8: il2ra_site2_2erj_normal_mot_HHH_b1_05204_000000269_0001_1_15_H_._HHH_b1_00954_0001_0000200014_0000001_0_1_af2pred_0001_af2pred (protein)
chain: SSSSDLEEELRRLLEELEELVKEGDEKKFMEVALRVAKLVIENNDEEAAKLLLRLLRELRSSSSS
B9: il2ra_site2_2erj_sap_27_mot_HHH_b1_08185_000000063_0001_41_55_H_._HHH_b1_03158_0001_0000300009_0000001_0_0001_af2pred_0001_1_af2pred_swapped (protein)
chain: SSSDAQERAREVLEEVIELLRQGNHEEAKKLLEEAREILEELGDRAAVRLIEAALRLLESLSSSS
B10: il2ra_site2_2erj_sap_22_mot_c2bf78bdce995293a161f7082e24b401_0001_af2_000000082_0001_17_32_H_._HHH_b2_05133_0001_0000600016_0000001_0_0001 (protein)
chain: SSSSDEELHEIFELLSLLLEAIQKGDDELFKKLVEEVRQLIEEKGSPNLREILEWLERHFHSSSS
B11: il2ra_site2_3nfp_normal_mot_HHH_b1_04264_000000089_0001_1_18_H_._332cd829babfe32ea4315b179459513b_0001_1_0001_0000100003_0000001_0 (protein)
chain: SQEVFEVIHKLREEGDPELAISLFALLAELLLHPENEELREKLEELLEIIKKNPEEAREVARKLP
B12: il2ra_site2_2erj_normal_mot_HHH_b1_07741_000000192_0001_1_20_H_._9b1ece5d1ebc94355a99c96473898622_0001_1_af2_0001_0000300001_0000001_0 (protein)
chain: DQEEFLRRAARENPETFIRYAELLAKDAGNPELLKLVEELKEEVEKGEIPPEEAAELVVEVLEEL
B13: il2ra_site2_2erj_sap_23_mot_HHH_b1_06697_000000025_0001_41_54_H_._HHH_b2_03690_0001_0000400021_0000001_0_0001 (protein)
chain: SSSSDYEERVKELLEELRELLEEGDEEKFEELVFEVSQLIFENNDFELFAELTEIFEEFIRSSSS
B14: il2ra_site1_2b5i_normal_mot_HHH_b2_04910_000000118_0001_1_19_H_._HHH_b1_05884_0001_0000500029_0000001_0 (protein)
chain: SSSSSEETRELQELFREADELDRRGNEEEAEEVLREAIELARQAGSRSMLKMLESALKELGSSSS
B15: il2ra_site1_3nfp_normal_mot_HHH_b1_05523_000000027_0001_1_19_H_._HHH_b1_07881_af2_0001_0000100003_0000001_0_af2pred_0001_af2pred_1 (protein)
chain: SSSSTEVSRRVLELIEEALELAQNGNPEEAEEVLREALKLAEEAGNESTARFIRKALEQSSSSSS
B16: il2ra_site1_3nfp_sap_10_mot_cc4219192d8ccd35c40e7b68f9a57604_0001_af2_000000124_0001_16_32_H_._HHH_b2_07250_0001_0000100001_0000001_0_0001 (protein)
chain: SSSSSEIEEEVRELLEEAEQLLKEGDWEEAAKVVEEAMKLASQANDDELDQLIMEWVRKLSSSSS
B17: il2ra_site1_3nfp_sap_18_mot_HHH_b2_03549_000000219_0001_1_18_H_._HHH_b1_06169_0001_0000200013_0000001_0_0001 (protein)
chain: NDERVASKLVEEAARSAGVDEVEVSVSNGTLHVEVSGGDRAARRVEEAAKQIAEWLGVEVEVTFE
B18: il2ra_site1_3nfp_normal_mot_HHH_b1_01231_af2_000000170_0001_1_16_H_._HHH_b1_02076_0001_0000200037_0000001_0_af2pred_0001_af2pred_1_swapped (protein)
chain: SSSSSSREELELKERVLRLLARIRDPEEARRVLEEAEELAKELGDERLLEELEKLLKRLGSSSSS

biological target: il2ra, P01589; experiment: yeast display titration
Sequence (P01589 whole entry): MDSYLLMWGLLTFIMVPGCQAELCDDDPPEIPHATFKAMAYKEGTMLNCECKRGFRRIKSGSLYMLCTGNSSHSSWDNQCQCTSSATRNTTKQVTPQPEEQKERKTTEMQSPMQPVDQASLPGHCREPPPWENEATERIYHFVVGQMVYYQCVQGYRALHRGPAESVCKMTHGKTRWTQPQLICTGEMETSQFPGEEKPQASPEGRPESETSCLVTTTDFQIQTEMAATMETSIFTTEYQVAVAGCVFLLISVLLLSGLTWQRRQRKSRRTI

Apparent Kd, inactive:
B1 no binding seen
B2 > 311 nM
B3 no binding seen
B4 no binding seen
B5 no binding seen
B6 no binding seen
B7 no binding seen
B8 no binding seen
B9 no binding seen
B10 no binding seen
B11 no binding seen
B12 no binding seen
B13 no binding seen
B14 no binding seen
B15 no binding seen
B16 no binding seen
B17 no binding seen
B18 no binding seen
